# Screening data as filed in PubChem BioAssay.
# Shown are actives, neighbours in structure and some others; about 1.3% of the full set was active somewhere.
# PrP UTR inh = inhibition of PrP 5' UTR reporter expression; cell-based PrP 5' UTR mRNA reporter, plate reader; inhibition, % (no concentration beside the values); 340,000 tested, 0.35% active; AID 488862; in the data active = inhibition above about 52%; also: 0 = median of the neutral control wells
# RecA intein inh = inhibitors of M. tuberculosis RecA intein splicing; cell-free RecA intein splicing, fluorescence; inhibition, % (concentration not given with the values); 290,000 tested, 0.75% active; AID 2221; in the data active = inhibition above about 30%; inconclusive = no clear call, values can overlap the other calls;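 also: 0% = vehicle wells and 100% = reference inhibitor control wells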
# FadD28 binding = M. tuberculosis FadD28 bisubstrate binding inhibition. inhibition, % at 12.5 µM. FadD28 bisubstrate probe binding, fluorescence polarization. 360,000 tested, 0.22% active; in the data active = inhibition above about 8.5%, passing the limit was not always enough; inconclusive = no clear call, values can overlap the other calls
# Mtb UGM inh = blocks M. tuberculosis UGM enzyme; inhibition, % at 10 µM; purified UGM, fluorescence polarization probe displacement; AID 504406; P9WIQ1; 320,000 tested, 0.06% active; in the data active = inhibition above about 10%, passing the limit was not always enough; inconclusive = no clear call, values can overlap the other calls
# Target sequence (P9WIQ1 whole entry, looked up): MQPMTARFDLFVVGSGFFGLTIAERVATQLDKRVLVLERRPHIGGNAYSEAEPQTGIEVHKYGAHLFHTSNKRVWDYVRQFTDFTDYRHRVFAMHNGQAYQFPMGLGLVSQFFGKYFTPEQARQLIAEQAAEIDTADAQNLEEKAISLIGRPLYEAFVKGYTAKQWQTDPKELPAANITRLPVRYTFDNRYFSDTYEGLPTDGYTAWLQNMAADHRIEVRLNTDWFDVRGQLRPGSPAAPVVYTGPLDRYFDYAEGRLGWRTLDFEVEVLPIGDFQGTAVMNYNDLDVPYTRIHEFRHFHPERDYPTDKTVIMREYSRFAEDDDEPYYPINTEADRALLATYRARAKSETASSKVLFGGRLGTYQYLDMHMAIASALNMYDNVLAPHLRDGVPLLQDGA
# BJeLR lethal = BJeLR cell viability loss; 300,000 tested, 0.17% active; inhibition, % (test concentration not listed); BJeLR (HRASV12) viability, CellTiter-Glo ATP luminescence, 48 h; AID 1554; in the data active = inhibition above about 50%; inconclusive = no clear call, values can overlap the other calls
# Rv3671c inh = Rv3671c (M. tuberculosis) protease inhibition. P9WHR9. inhibition, % at 5.96 µM. 320,000 tested, 0.048% active; in the data active = inhibition above about 38%;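 also: extracellular domain of Rv3671c used as enzyme; 0% = enzyme with DMSO and 100% = no enzyme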
# GFP chromophore = counter-screen: blocks GFP chromophore formation | shares compounds with RecA intein inh | cell-free GFP chromophore formation, fluorescence | EC50, µM | 2,100 tested, 83% active; call rule not given here
# The depositor's hits bear a star; ? = inconclusive; nt = no result shown.
SMILES,PrP UTR inh,RecA intein inh,FadD28 binding,Mtb UGM inh,BJeLR lethal,Rv3671c inh,GFP chromophore
COc1ccc(OCc2cc(C(=O)N3CCCC(OC)C3)no2)c2ccccc12 (configuration not stated),-47,35*,-5,0,-1,2,30*
COc1ccc(/C=C2\SC(=S)N(CCC(=O)NCCCn3ccnc3)C2=O)cc1,-16,16,-3,0,4,-10,nt
CC(C)CNc1ncnc2c1ncn2[C@H]1CN(Cc2ccc(C(=O)O)cc2)C[C@@H](CO)O1,nt,nt,-3,nt,nt,nt,nt
O=c1[nH]c(Nc2ccccc2)cc2ccccc12,-12,64*,1,-5,-2,-139,?
CC1=C(C(=O)N(C(C)C)C(C)C)CC(CC(=O)NCc2ccco2)C(=O)N1Cc1ccc(C(C)(C)C)cc1 (configuration not stated),nt,nt,-5,nt,nt,nt,nt
CCCc1[nH]nc2c1C(c1ccc(OC)cc1OC)C(C#N)=C(N)O2 (configuration not stated),-11,79*,-4,-2,-7,-2,17*
CC(C)CC1C(C#N)=C(N)Oc2c1c(=O)oc1ccccc21 (configuration not stated),-24,-1,-1,0,-16,5,nt
CCCCn1c(NS(=O)(=O)c2ccccc2)c(S(=O)(=O)c2ccc(C)cc2)c2nc3ccccc3nc21,-14,76*,?,0,0,-209,?
CC(C)(C)c1cnnn1-c1ccc(C(=O)CCl)cc1,-23,75*,-1,-2,1,1,5.9*
O=C(NCc1ccccc1)Nc1cccn(Cc2ccccc2Cl)c1=O,-34,nt,-4,3,-4,5,nt
C[C@@H]1CN([C@@H](C)CO)S(=O)(=O)c2ccc(-c3ccccc3)cc2O[C@@H]1CN(C)Cc1ccccc1C(=O)O,nt,nt,-5,nt,nt,nt,nt
Cc1ccc(S(=O)(=O)/N=C2/C=C(C3C(=O)CC(C)(C)CC3=O)C(=O)c3ccccc32)cc1,-57,85*,0,4,-1,-38,9.9*
O=C1C(Cl)=C(N2CCOCC2)C(=O)N1c1cccc(C(F)(F)F)c1,-6,90*,0,4,-4,-4,2.6*
CC1(C(=O)Nc2ccc(Cl)cc2)Cc2c(-c3cccc(C(F)(F)F)c3)ccnc2O1 (configuration not stated),nt,nt,-1,nt,nt,nt,nt
COc1cc(-c2coc3c(C(=O)NCc4cccc(Cl)c4)cccc23)ccc1O,nt,nt,-1,nt,nt,nt,nt
Cn1c(SCC(=O)NCc2ccc(F)cc2)nc2ccccc21,-8,31*,-4,3,5,-5,>38
CCCCn1c(NC(=O)c2ccco2)c(S(=O)(=O)c2ccc(C)cc2)c2nc3ccccc3nc21,-17,57*,-1,nt,2,nt,?
Cc1cc(C)c(C(CC(=O)c2cccs2)C(C#N)C#N)c(C)c1 (configuration not stated),-17,83*,-4,0,-16,-12,8.6*
O=C1C(Cl)=C(NS(=O)(=O)c2ccc([N+](=O)[O-])cc2)C(=O)c2ccccc21,-62,73*,1,1,-2,2,3.6*
CCCNC(=O)C1(C)CCN(C(=O)COCc2ccccc2)C1 (configuration not stated),nt,nt,0,nt,nt,nt,nt
CC(=O)Oc1c(/C=C(\C#N)C(N)=O)[nH]c2ccccc12,-24,74*,-1,nt,-4,nt,0.054*
COc1ccc(-c2nnc(Sc3nc4ccccc4o3)c3ccccc23)cc1,-26,53*,-4,0,1,-1,1.5*
CCOC(=O)C1=C(c2ccccc2)NC(N)=NC1c1ccc(OCc2ccc(Cl)cc2)c(OC)c1 (configuration not stated),-26,49*,-7,-4,7,11,>12
CCN(Cc1ccccc1)S(=O)(=O)c1ccc(C(=O)N(CCCN(C)C)c2nc3cc(C)cc(C)c3s2)cc1,-2,31*,-4,-1,14,0,>38
O=C(O)c1ccccc1O,5,-2,0,2,-9,9,nt
SMILES,PrP UTR inh,RecA intein inh,FadD28 binding,Mtb UGM inh,BJeLR lethal,Rv3671c inh,GFP chromophore
COc1ccc(N2C(=O)N3[C@@H]4c5ccccc5OC[C@@H]4[C@@H](c4ccccc4)[C@@]3(C)C2=O)cc1,-16,nt,-6,-1,nt,2,nt
C=CCn1c(N)c(C(=O)Nc2cccc(C)c2)c2nc3ccccc3nc21,-3,34*,-6,-1,1,-4,24*
CCOc1ccc(S(=O)(=O)NCc2cccnc2)cc1C,-20,40*,-1,-2,4,-7,>38
COc1cccc(C(C)(O)c2nc(-c3ccc(N(C)C)cc3)cs2)c1 (configuration not stated),nt,nt,-1,nt,nt,nt,nt
CCCCc1ccc(NC(=O)COCC)cc1,-14,-2,-1,1,-2,-5,nt
CCCc1[nH]nc2c1C(c1ccsc1)C(C#N)=C(N)O2 (configuration not stated),-27,66*,-3,0,-2,4,29*
O=C1C2CC=CCC2C(=O)N1c1nccs1 (configuration not stated),0,nt,3,nt,nt,nt,nt
